Source: PubChem BioAssay (NCATS)
Results filed as inconclusive are left out. Unmarked numbers belong to inactive results. Active and inactive are the calls of the source. Calls follow the shape of the dose curve; as a rule, active = well fitted inhibition curve with a large enough effect; inconclusive = small, poorly fitted or top-dose-only effect; inactive = flat fitted curve, though single readings scatter.

These compounds were tested against Phospholipid hydroperoxide glutathione peroxidase GPX4 (Homo sapiens) (UniProt P36969) (assay: Primary qHTS Assay for Inhibitors of Recombinant Selenoprotein Glutathione Peroxidase 4 (GPX4) (AID 1845192; also: nearly all actives have a fitted effect of over 65% in size)). Conditions: recombinant GPX4, GR-coupled NADPH fluorescence, 15 min; series mostly up to 50 µM; activity change, negative = inhibition: at the top concentration.
Phospholipid hydroperoxide glutathione peroxidase GPX4 (Homo sapiens), sequence (P36969 whole entry, looked up): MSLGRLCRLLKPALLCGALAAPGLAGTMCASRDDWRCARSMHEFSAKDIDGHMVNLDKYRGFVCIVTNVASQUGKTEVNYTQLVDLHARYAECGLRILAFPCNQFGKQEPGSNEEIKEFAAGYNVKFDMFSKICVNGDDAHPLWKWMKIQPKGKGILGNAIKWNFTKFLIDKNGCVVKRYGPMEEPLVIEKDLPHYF
In short: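 Steps: GPX4 plus compound, 30 min RT; add GR/GSH/NADPH master mix; start with cumene hydroperoxide; read 340/450 nm fluorescence at 0 and 15 min. Finals were 200 nM GPX4, 1 mM GSH, 0.5 mM CHP, 0.5 mM NADPH, 100 nM GR.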
% is scaled to controls: 0 for no effect and ±100 for the full control effect; potency is read from the fitted curve at half-maximal effect.

| SMILES | Potency | outcome | activity change, negative = inhibition |
| --- | --- | --- | --- |
| C#C[C@]1(O)CC[C@H]2[C@@H]3CCc4cc(OC)ccc4[C@H]3CC[C@@]21C | inactive |  |  |
| CCc1nn(CCCN2CCN(c3cccc(Cl)c3)CC2)c(=O)n1CCOc1ccccc1 |  | inactive |  |
| CCOC(=O)[C@H](CCc1ccccc1)N[C@@H](C)C(=O)N1[C@H](C(=O)O)C[C@@H]2CCC[C@@H]21 | inactive |  |  |
| CC(C)Cc1ccc(CC(=O)O)cc1 |  |  | 2.41% |
| CC[C@H](c1ccc(O)cc1)[C@@H](CC)c1ccc(O)cc1 |  |  | -13.4% |
| CN(C)CCN1C(=O)c2ccccc2N(C)c2ccccc21 |  |  | -4.71% |
| NC1CCN(c2nc3c(cc2F)c(=O)c(C(=O)O)cn3-c2ccc(F)cc2F)C1 (stereo not drawn) |  |  | 1.53% |
| CCc1ccc(C(=O)C(C)CN2CCCCC2)cc1 (stereo not drawn) |  |  | -18.4% |
| O=C(O)CCC(=O)Nc1ccc(S(=O)(=O)Nc2nccs2)cc1 |  | inactive |  |
| CCOC(=O)Nc1ccc2c(c1)N(C(=O)CCN1CCOCC1)c1ccccc1S2 |  |  | 0.373% |
| CCN(CC)CCOc1ccccc1C(=O)CCc1ccccc1 |  | inactive |  |
| NS(=O)(=O)c1cc(C(=O)O)cc(N2CCCC2)c1Oc1ccccc1 |  | inactive |  |
| C[C@@]12C(=O)OC(=O)[C@]1(C)C1CCC2O1 |  |  | -0.764% |
| CCCCC(CC)COC(=O)/C=C/c1ccc(OC)cc1 (stereo not drawn) |  |  | -7.96% |
| CC(C)Nc1cccnc1N1CCN(C(=O)c2cc3cc(NS(C)(=O)=O)ccc3[nH]2)CC1 |  |  | -19.9% |
| CCCCCCCCCCCCSCCOCCO |  |  | 0.951% |
| COc1ccc(C(Cl)=C(c2ccc(OC)cc2)c2ccc(OC)cc2)cc1 |  | inactive |  |
| CO[C@H]1C=CO[C@@]2(C)Oc3c(C)c(O)c4c(O)c(c(/C=N/N5CCN(C)CC5)c(O)c4c3C2=O)NC(=O)/C(C)=C\C=C[C@H](C)[C@H](O)[C@@H](C)[C@@H](O)[C@@H](C)[C@H](OC(C)=O)[C@@H]1C | 17.8 µM (active) |  |  |
| NC(=O)C1(N2CCCCC2)CCN(CCCC(=O)c2ccc(F)cc2)CC1 |  | inactive |  |

| SMILES | Potency | outcome | activity change, negative = inhibition |
| --- | --- | --- | --- |
| O=C(O)CCNC(=O)c1ccccc1 |  | inactive |  |
| CCOc1cc(OCC)c(C(=O)CCC(=O)O)cc1OCC |  | inactive |  |
| COc1cc(NS(=O)(=O)c2ccc(N)cc2)ncn1 |  |  | 3.3% |
| O=C(Oc1cccc2cccnc12)c1ccccc1 |  | inactive |  |
| C/C=C/c1ccc(O)c(OC)c1 |  | inactive |  |
| OC[C@H]1O[C@@H](Oc2ccc(O)cc2)[C@H](O)[C@@H](O)[C@@H]1O |  |  | -14.4% |
| NC(=O)c1ccccc1O |  |  | -8.11% |
| CC(CNC1CCCCC1)OC(=O)c1ccccc1 (stereo not drawn) |  |  | 2.38% |
| Cc1c[nH]c2ccccc12 |  |  | -1.21% |
| C[C@@H](O)[C@H]1C(=O)N2C(C(=O)O)=C(S[C@@H]3CN[C@H](CNS(N)(=O)=O)C3)[C@H](C)[C@H]12 |  |  | -15.3% |
| CCC(Cc1c(I)cc(I)c(N)c1I)C(=O)O (stereo not drawn) |  | inactive |  |
| CCCCCN=C(N)N/N=C/c1c[nH]c2ccc(OC)cc12 |  |  | -0.579% |
| Cc1c(-c2ccccc2)oc2c(C(=O)OCCN3CCCCC3)cccc2c1=O |  |  | -11.6% |
| Nc1ccc(S(=O)(=O)Nc2cnc3ccccc3n2)cc1 |  | inactive |  |
| CN(CCCN1c2ccccc2CCc2ccccc21)CC(=O)c1ccc(Cl)cc1 |  | inactive |  |
| Nc1nc(-c2ccccc2)c(Br)c(=O)[nH]1 |  |  | -13.4% |
| CC(=O)O[C@H]1C[C@@H]2CC[C@@H]3[C@H](CC[C@@]4(C)[C@H]3C[C@H]([N+]3(C)CCCCC3)[C@@H]4OC(C)=O)[C@@]2(C)C[C@@H]1N1CCCCC1 |  | inactive |  |
| Cc1cc(C)cc(OCC2CNC(=O)O2)c1 (stereo not drawn) |  | inactive |  |
| Nc1nc(Cl)nc2c1ncn2[C@@H]1O[C@H](CO)[C@@H](O)[C@@H]1F | inactive |  |  |
